# From PubChem BioAssay
# Activity calls are given as the source filed them. Unless noted, the rule behind the calls is not given here.
# Tests used:
# [1] = anti-His antibody binders, primary screen, artefact control for SMM control protein annotation, biochemical, small-molecule microarray, 635 nm fluorescence (AID 1128); details: anti-His Alexa647 antibody binding, higher = more signal;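 note: score merges feature fluorescence with signal-to-noise for each printed compound spot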
# [2] = test system: Human papillomavirus type 1a E7 protein (residues 1-88); experiment: HPV1a E7 small-molecule binders, primary screen, biochemical, small-molecule microarray, residues 1-88, 635 nm (AID 1129); details: small-molecule microarray binding, fluorescence 635 nm; higher = more signal
# [3] = molecular target: Focal adhesion kinase 1 (Homo sapiens) (UniProt Q05397); experiment: small-molecule microarray binders of FAK, primary screen, biochemical, 635/667 nm fluorescence, BSA, DTT (AID 1130); details: PTK2 binding, 635 nm fluorescence, higher = more signal;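 note: composite of spot emission at 667 nm and signal to noise over triplicate slides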
# Chain of Focal adhesion kinase 1 (Homo sapiens) (Q05397 whole entry, looked up): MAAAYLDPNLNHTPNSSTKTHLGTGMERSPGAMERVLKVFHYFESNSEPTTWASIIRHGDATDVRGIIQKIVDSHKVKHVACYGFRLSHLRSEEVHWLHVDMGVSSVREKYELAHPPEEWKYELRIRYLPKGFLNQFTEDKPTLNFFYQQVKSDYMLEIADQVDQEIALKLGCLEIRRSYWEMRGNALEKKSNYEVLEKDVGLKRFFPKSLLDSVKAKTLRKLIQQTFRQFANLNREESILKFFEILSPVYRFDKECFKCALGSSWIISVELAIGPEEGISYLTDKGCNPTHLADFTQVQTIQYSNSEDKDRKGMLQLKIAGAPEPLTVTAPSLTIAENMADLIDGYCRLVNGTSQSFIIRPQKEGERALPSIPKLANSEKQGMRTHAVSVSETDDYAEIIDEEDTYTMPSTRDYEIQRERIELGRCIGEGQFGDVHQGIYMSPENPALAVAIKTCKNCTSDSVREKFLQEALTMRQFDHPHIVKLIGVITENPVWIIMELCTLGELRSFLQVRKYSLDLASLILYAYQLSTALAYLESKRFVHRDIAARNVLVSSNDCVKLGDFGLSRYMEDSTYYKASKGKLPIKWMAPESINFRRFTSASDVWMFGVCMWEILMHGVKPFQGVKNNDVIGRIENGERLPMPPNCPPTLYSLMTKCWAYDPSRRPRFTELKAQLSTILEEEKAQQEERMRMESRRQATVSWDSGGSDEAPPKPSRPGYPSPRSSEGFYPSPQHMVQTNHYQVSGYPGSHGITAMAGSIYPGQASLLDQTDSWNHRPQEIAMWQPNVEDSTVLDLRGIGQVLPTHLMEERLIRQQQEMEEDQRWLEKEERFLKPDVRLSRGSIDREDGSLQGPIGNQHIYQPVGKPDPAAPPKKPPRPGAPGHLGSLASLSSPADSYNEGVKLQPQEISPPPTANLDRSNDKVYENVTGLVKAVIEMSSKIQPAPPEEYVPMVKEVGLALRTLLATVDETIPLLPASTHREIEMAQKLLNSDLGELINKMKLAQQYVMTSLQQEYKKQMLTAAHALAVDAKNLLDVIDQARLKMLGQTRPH
# [4] = test system: Fibrinogen (Alexa647-labelled); experiment: fibrinogen binders on compound microarrays, profiling panel, artefact control for SMM control-protein annotation, biochemical, small-molecule microarray, 635/667 nm fluorescence (AID 1131); details: fibrinogen-A647 binding fluorescence, higher = more signal;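 note: z-score merges 667 nm fluorescence with per-spot signal-to-noise over triplicate slides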
# [5] = molecular target: Follistatin (Homo sapiens) (UniProt P19883); experiment: follistatin binders on small-molecule microarrays, primary screen, biochemical, small-molecule microarray, 635/667 nm fluorescence (AID 1132); details: FST binding, 635 nm fluorescence, higher = more signal
# Chain of Follistatin (Homo sapiens) (P19883 whole entry, looked up): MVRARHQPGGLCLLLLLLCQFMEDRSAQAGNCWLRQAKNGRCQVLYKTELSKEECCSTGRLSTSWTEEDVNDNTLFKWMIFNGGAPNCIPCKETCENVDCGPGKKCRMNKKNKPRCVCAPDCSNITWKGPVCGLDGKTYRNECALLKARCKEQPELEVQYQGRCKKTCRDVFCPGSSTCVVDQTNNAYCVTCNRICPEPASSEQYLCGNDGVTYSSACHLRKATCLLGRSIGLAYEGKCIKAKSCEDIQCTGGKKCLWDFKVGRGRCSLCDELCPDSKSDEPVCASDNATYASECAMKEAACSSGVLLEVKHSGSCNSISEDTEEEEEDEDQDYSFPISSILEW
# [6] = molecular target: Fibroblast growth factor 2 (Homo sapiens) (UniProt P09038); experiment: FGF2 binders on small-molecule microarrays, primary screen, biochemical, small-molecule microarray, 635/667 nm fluorescence (AID 1133); details: small-molecule microarray binding, FGF2, fluorescence 635/667; higher = more signal
# Chain of Fibroblast growth factor 2 (Homo sapiens) (P09038 whole entry, looked up): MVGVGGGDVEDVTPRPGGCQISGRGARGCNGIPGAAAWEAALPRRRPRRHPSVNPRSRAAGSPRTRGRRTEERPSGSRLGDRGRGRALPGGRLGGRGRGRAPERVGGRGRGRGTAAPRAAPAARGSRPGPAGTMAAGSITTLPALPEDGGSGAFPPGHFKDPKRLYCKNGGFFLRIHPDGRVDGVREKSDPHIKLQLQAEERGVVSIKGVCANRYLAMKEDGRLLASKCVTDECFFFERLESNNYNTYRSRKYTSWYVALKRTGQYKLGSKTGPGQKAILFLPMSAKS
# [7] = mitochondrial membrane potential change in A549 cells, profiling panel, cell-based, JC-1 fluorescence, basal, 24 h, 100 nL (AID 1138); details: higher = more signal;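 note: A549 lung adenocarcinoma cells under basal conditions with no added stimulus; test concentration not given here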
# [8] = test system: Lefty1; experiment: Lefty1 binders on small-molecule microarrays, primary screen, biochemical, small-molecule microarray, 635/667 nm fluorescence (AID 1139); details: small-molecule microarray binding, fluorescence 635/667; higher = more signal
# [9] = test system: wheat germ agglutinin (Triticum aestivum), Alexa647-labelled; experiment: wheat germ agglutinin binders on compound microarrays, profiling panel, artefact control for SMM control-protein annotation, biochemical, small-molecule microarray, 635/667 nm fluorescence (AID 1140); details: WGA-A647 binding, 635 nm fluorescence, higher = more signal;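 note: score merges 667 nm feature emission with signal to noise over triplicate slides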
# [10] = molecular target: Luciferin 4-monooxygenase (Photinus pyralis) (UniProt P08659); experiment: firefly luciferase enzyme inhibitors, primary screen, biochemical, luminescence, purified enzyme, 2006 set (AID 1141); details: SteadyGlo luminescence, 30 min, higher = more signal, called active from +8 up or from −8 down;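 note: cell-free assay with purified firefly luciferase at 100 ng per well in PBS; test concentration not given here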
# Chain of Luciferin 4-monooxygenase (Photinus pyralis) (P08659 whole entry, looked up): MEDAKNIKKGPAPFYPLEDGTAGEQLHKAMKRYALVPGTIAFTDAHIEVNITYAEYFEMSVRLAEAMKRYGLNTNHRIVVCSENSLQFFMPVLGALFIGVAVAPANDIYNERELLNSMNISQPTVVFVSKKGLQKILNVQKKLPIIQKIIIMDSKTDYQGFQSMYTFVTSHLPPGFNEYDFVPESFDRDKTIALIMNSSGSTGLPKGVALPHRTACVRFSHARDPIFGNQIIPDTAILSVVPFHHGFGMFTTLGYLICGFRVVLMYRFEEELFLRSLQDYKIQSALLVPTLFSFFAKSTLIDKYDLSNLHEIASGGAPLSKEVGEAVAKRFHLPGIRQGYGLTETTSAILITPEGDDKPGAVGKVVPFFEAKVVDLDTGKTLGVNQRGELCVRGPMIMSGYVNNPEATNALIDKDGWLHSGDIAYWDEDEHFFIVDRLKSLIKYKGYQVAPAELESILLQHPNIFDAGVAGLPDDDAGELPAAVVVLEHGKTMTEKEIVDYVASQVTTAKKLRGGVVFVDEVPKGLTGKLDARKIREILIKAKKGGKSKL
# [11] = test system: Wnt5a (protein binding on small-molecule microarray); experiment: Wnt5a binders on small-molecule microarray, primary screen, biophysical, 635/667 nm fluorescence (AID 1142); details: 635 nm fluorescence, higher = more signal;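 note: fluorescence read at 667 nm with signal to noise per printed feature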
# [12] = cell viability in Huh7 cells, primary screen, cytotoxicity control for HCV replication inhibitor project, CellTiter-Glo luminescence, basal, 48 h (AID 1143); details: Huh7 HCV replicon, higher = more signal, called active from +8 up or from −8 down;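 note: Huh7 hepatoma cells carrying a hepatitis C replication reporter with no stimulus; test concentration not given here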
# [13] = P. aeruginosa biofilm formation inhibitors, primary screen, PAO1 strain, BacTiter-Glo luminescence, LB-PBS (AID 1144); details: 12 h, higher = more signal
# [14] = CREB reporter modulators without forskolin, primary screen, cell-based, PC12, CRE-LacZ reporter, unstimulated (AID 1145); details: no forskolin, luminescence, 4.5 h, higher = more signal, called active from +8 up or from −8 down
# [15] = CREB reporter modulators under forskolin, primary screen, cell-based, PC12, CRE-LacZ reporter, forskolin-stimulated (AID 1146); details: luminescence, 4.5 h, higher = more signal, called active from +8 up or from −8 down;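 note: PC12 cells with 6xCRE LacZ reporter stimulated by forskolin 10 µM; beta-galactosidase reporter signal reflecting CREB driven transcription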
# [16] = molecular target: Streptavidin (Streptomyces avidinii) (UniProt P22629); experiment: streptavidin binders on small-molecule microarray, primary screen, artefact control for SMM compound annotation, biophysical, 635/667 nm fluorescence (AID 1147); details: streptavidin binding, higher = more signal;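 note: signal reflects streptavidin binding to arrayed compounds as a control protein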
# Chain of Streptavidin (Streptomyces avidinii) (P22629 whole entry, looked up): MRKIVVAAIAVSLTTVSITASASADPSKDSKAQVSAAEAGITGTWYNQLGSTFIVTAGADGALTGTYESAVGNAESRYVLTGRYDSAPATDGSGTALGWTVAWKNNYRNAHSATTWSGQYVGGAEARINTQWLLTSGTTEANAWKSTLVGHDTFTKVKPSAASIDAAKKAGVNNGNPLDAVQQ
# [17] = small-molecule binders of probe aInhba, primary screen, biochemical, small-molecule microarray, 635/667 nm fluorescence (AID 1148); details: higher = more signal;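 note: score merges 667nm spot fluorescence with signal-to-noise for antibody binding to printed compounds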
# [18] = molecular target: Torsin-1A (Homo sapiens) (UniProt O14656); experiment: torsin A binders from cell lysate, primary screen, small-molecule microarray, wild-type, 635/667 nm (AID 1149); details: COS7 hTOR1A-WT lysate, 635 nm fluorescence, higher = more signal
# Chain of Torsin-1A (Homo sapiens) (O14656 whole entry, looked up): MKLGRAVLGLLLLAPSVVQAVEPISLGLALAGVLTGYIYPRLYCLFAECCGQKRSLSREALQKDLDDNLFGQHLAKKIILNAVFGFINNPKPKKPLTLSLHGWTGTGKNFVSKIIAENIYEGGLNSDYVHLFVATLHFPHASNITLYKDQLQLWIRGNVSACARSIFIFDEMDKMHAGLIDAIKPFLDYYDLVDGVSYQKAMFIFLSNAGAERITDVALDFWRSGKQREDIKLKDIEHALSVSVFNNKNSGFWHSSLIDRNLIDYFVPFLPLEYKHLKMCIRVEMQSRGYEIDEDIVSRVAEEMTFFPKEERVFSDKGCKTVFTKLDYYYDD
# [19] = molecular target: Torsin-1A (Homo sapiens) (UniProt O14656); experiment: small-molecule binders of mutant TOR1A in lysate, primary screen, cell lysate, small-molecule microarray, COS7 lysate, 635/667 nm fluorescence (AID 1150); details: COS7 hTOR1A mutant lysate, 635 nm fluorescence, higher = more signal;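 note: score pools 667 nm emission and signal to noise measuring lysate protein binding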
# [20] = test system: Sonic hedgehog protein (Shh); experiment: small-molecule binders of Shh protein, primary screen, biochemical, small-molecule microarray, 635/667 nm fluorescence (AID 1151); details: small-molecule microarray binding, 635 nm fluorescence; higher = more signal;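 note: Shh protein binding to compounds spotted on small-molecule microarray slides; score combines spot fluorescence intensity with signal-to-noise across triplicate slides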
SMILES,composite z-score [1],composite z-score [2],composite z-score [3],composite z-score [4],composite z-score [5],composite z-score [6],z-score [7],composite z-score [8],composite z-score [9],z-score [10],composite z-score [11],z-score [12],z-score [13],z-score [14],z-score [15],composite z-score [16],composite z-score [17],composite z-score [18],composite z-score [19],composite z-score [20]
CO[C@H]1O[C@H](CO)[C@@H](OC(=O)c2ccc(Br)cc2)[C@@H]2OC(=O)[C@@H](Cc3ccc4ccccc4c3)C/C=C/C[C@H](Cc3ccc4ccccc4c3)C(=O)O[C@@H]12,1.4,1.2,0.337,-0.216,0.395,-0.311,1.59,-0.345,0.691,-1.28 (inactive),0.18,-2.88 (inactive),0.4 (inactive),0.139 (inactive),-0.433 (inactive),0.48,-0.103,0.0121,0.625,-0.219
CC(C)c1ccc(NN2C(C(O)c3ccco3)C=CC3C(=O)N(c4ccccc4)C(=O)C32)cc1 (stereo not given),1.26,1.22,1.14,0.995,1.26,0.0324,0.222,0.634,1.32,-1.29 (inactive),0.445,-0.604 (inactive),-0.688 (inactive),0.622 (inactive),-0.554 (inactive),1.47,0.271,0.185,0.445,0.794
O=C1O[C@@H](c2ccccc2)[C@@H](c2ccccc2)N2[C@@H](c3ccc(O)cc3)[C@]3(C(=O)Nc4ccc(C#CC5=CCCCC5)cc43)[C@@H](C(=O)N3CCN(c4ncccn4)CC3)[C@H]12,0.567,1.19,1.24,0.811,1.22,1.1,-0.367,0.68,0.262,0.745 (inactive),0.326,-3.76 (inactive),-1.07 (inactive),-1.14 (inactive),-0.286 (inactive),0.448,0.0633,0.6,0.836,1.21
CC(=O)NCCCC[C@@H]1NC(=O)[C@@H]2C[C@H](C(=O)O)[C@H](c3ccc(O)cc3)N2C1=O,2.07,-1.12,-0.58,-0.408,-0.893,-1.15,-0.61,-1.71,-0.885,0.75 (inactive),-0.734,0.454 (inactive),-0.646 (inactive),-0.679 (inactive),0.407 (inactive),-1.04,-0.335,-2.46,-2.19,-0.96
NCCCCCNC(=O)[C@@H]1C[C@@H]2C(=O)N[C@@H](CCCCN)C(=O)N2[C@@H]1c1cccc(OCCO)c1,2.33,-0.0045,-0.214,0.101,1.17,1.25,0.844,1.54,0.715,1.03 (inactive),0.331,0.21 (inactive),-0.85 (inactive),-0.541 (inactive),-0.304 (inactive),0.302,-0.331,0.247,-0.02,1.55
COc1cc(OC)c(C(O)C2C=CC3C(=O)N(c4ccccc4)C(=O)C3N2Nc2ccc(C#N)cc2)cc1Br (stereo not given),1.36,1.02,0.707,0.674,1.22,0.217,0.658,-0.129,1.13,0.289 (inactive),0.507,0.411 (inactive),-0.245 (inactive),2.17 (inactive),-0.475 (inactive),1.9,0.451,0.367,0.99,-0.186
CC(C)C(CO)N1C(=O)[C@]2(C)C3C(=O)OCCC/C=C\[C@H]3OC23C=CCN(c2ccc(Cl)cc2)C(=O)[C@@H]13 (stereo not given in full),-0.0262,-0.456,0.118,-0.809,-0.223,-0.815,0.612,0.211,-0.367,-0.657 (inactive),-0.269,-0.199 (inactive),1.25 (inactive),-0.358 (inactive),1.11 (inactive),-0.476,-0.128,-1.47,-0.856,0.279
C=C(CCCC)/C(=C/C[C@@H](OC(=O)c1ccncc1)c1cccc(OCCO)c1)c1cnc2ccccc2c1,0.65,0.539,0.0663,0.832,1.5,1.74,1.14,1.6,0.871,-1.63 (inactive),1.25,-3.08 (inactive),-0.772 (inactive),3.22 (inactive),0.644 (inactive),1.49,0.194,1.22,0.0816,2.09
COc1ccc([Si](C)(C)[C@@H]2[C@@H](CCO)O[C@]3(C(=O)N(Cc4cccc(N5C(=O)c6cccc7cccc5c67)c4)c4ccccc43)[C@H]2C)cc1,1.06,0.848,-0.123,0.136,0.004,-0.0148,-0.43,0.626,0.0034,-0.508 (inactive),-0.101,-5.93 (inactive),0.568 (inactive),7.33 (inactive),-0.24 (inactive),-0.138,-0.128,-0.516,-0.252,0.552
Cc1ccc(S[C@]2(C(=O)O)CC(=O)N(Cc3ccccc3Cl)[C@@H]2c2ccc(CO)cc2)cc1,-0.24,-0.558,-0.299,-0.271,-0.83,-0.26,-0.939,-1.26,0.478,-0.999 (inactive),0.0044,-1.55 (inactive),0.596 (inactive),0.441 (inactive),1.27 (inactive),-0.868,-0.0791,-0.951,0.822,-0.259
